According to PubChem BioAssay (NCI):
The panel holds about 83,000 compounds, 20% with a hit somewhere; the sample as a whole holds those more often.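 Growth was measured after 48 h exposure to one concentration of compound in 96-well plates. Values under 10 count as active.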 A number with no mark means an inactive call. Calls of active or inactive are those of the source.

What follows are molecules tested on HL-60(TB) leukemia (assay: NCI-60 one-dose screen, 48 h (100 = growth as untreated, 0 = no growth, -100 = all killed)). Details: 10 µM unless noted.

Row | SMILES | growth
1 | COc1ccc(C(=O)CSc2nc(-c3cc(OC)ccc3OC)cc(-c3ccc(OC)cc3)c2C#N)cc1 | 98.3%
2 | CNS(=O)(=O)c1ccc(Cl)c(Cl)c1 | 137%
3 | O=C(Nc1cccc2[nH]c(C(F)(F)F)nc12)c1ccc(Br)cc1F | 22.4%
4 | Cc1ccc(S(=O)(=O)N2CCc3ccc(O)c4c3C2Cc2cc(Cl)ccc2-4)cc1 (stereo not given) | 85.3%
5 | CCn1c2ccc(N(C)C)cc2c2cc(N(C)C)ccc21 | 66.1%
6 | C/C(=N\NC(=S)N1CC2CCC(CC2)C1)c1ccccn1 | -22.4% (active)
7 | COc1ccc(-c2ccc(-c3ccc(C(=N)N)cc3)s2)cc1Cl | -48.8% (active)
8 | C=C1C(=O)O[C@H]2[C@H]1CC/C(COC(=O)c1ccc(Br)cc1)=C\CC[C@@]1(C)O[C@@H]21 | -45.6% (active)
9 | COc1cc(NC(C)CCCN)c2nc(C)ccc2c1Oc1ccc(F)cc1 (stereo not given) | 87.9%
10 | COc1ccc(/C=C/C(=O)c2ccc(Oc3ncnc4ccccc34)cc2)cc1OC | 54.7%
11 | CCCCC1COc2cccc3c(SCC(=O)N(C)c4cccc(Cl)c4)cc[n+]1c23 (stereo not given) | 102%
12 | Nc1ccn(C2O[C@H](CO)[C@@H](O)[C@H]2O)c(=O)n1 (stereo not given in full) | 99.7%
13 | C=C(C)[C@@H]1CC[C@]2(C)[C@H](CC=C3[C@@H]4C[C@](C)(C(=O)N5CCN(C)CC5)CC[C@]4(C)CC[C@]32C)[C@@]1(C)CCC#N | 22.6%
14 | O=C1/C(=C\c2cn(CC(O)CN3CCCCC3)c3ccccc23)c2ccccc2N1c1c(Cl)cccc1Cl (stereo not given) | -36.5% (active)
15 | CC1(C)CC(O)CCCCCCOc2c(CN)cccc2NC(=O)c2nc(cnc2N)-c2ccc(cc2)S1(=O)=O (stereo not given) | -49.3% (active)
16 | Cc1ccccc1N1C(c2ccccc2)=NNC12C=CC(=O)c1c(O)cccc12 (stereo not given) | 70.2%
17 | O=C1Nc2ccccc2C12CC(c1ccc(Cl)cc1)=NN2 (stereo not given) | 99.1%
18 | O=c1c(-c2nc3ccccc3[nH]2)cc2ccccc2n1Cc1cn(Cc2ccc(N3CCOCC3)cc2)nn1 | 104%
19 | Cc1cc(Cl)nc(N(CCCNc2ccnc3cc(Cl)ccc23)Cc2ccccn2)n1 | 12%
20 | N#CC1=C(N)Oc2c(c(N)nn2-c2ccccc2)C1c1ccc(Cl)cc1Cl (stereo not given) | 96.5%

Row | SMILES | growth
21 | COc1ccc(C2CC(c3cccc(Nc4ccnc5cc(Cl)ccc45)c3)=NN2C=O)cc1 (stereo not given) | -38.2% (active)
22 | Cc1ccc(/C=C2\C(=O)N(C)c3ccc(S(=O)(=O)Nc4ccc(C(C)(C)C)cc4)cc32)s1 | 93.1%
23 | CCN(CC)CCCC(C)Nc1ccc2cc(OC)ccc2n1 (stereo not given) | 126%
24 | O=C(O)c1c([N+](=O)[O-])cnc2ccccc12 | 92.4%
25 | Fc1ccc(Nc2ccnc(N3CCN(c4ccnc5cc(Cl)ccc45)CC3)n2)cc1 | 15.9%
26 | CC(C)C(C)C(N)C(=O)O (stereo not given) | 97.9%
27 | COc1ccc(-c2cc3c(OC)c(OC)c(OC)cc3oc2=O)cc1 | 36.5%
28 | CC[C@@H](C)[C@H](NC(=O)Cn1cc(CNC(=O)[C@@H](NC(=O)OCc2ccccc2)C(C)C)nn1)C(=O)O | 113%
29 | COc1ccc(CNc2c3ccccc3nc3ccccc23)cc1F | 12.9%
30 | COc1ccc(/C=C/C(=O)NCCO)cc1 | 93.6%
31 | CC([C@H]1CCC2C3CCC4C[C@@H](N)CC[C@]4(C)C3CC[C@@]21C)N(C)C (stereo not given in full) | 30.6%
32 | COc1ccc(C=Nc2c(C(=O)Nc3cccc(Cl)c3C)sc3nc(C)c(C(=O)/C=C/c4ccc(OC)cc4)cc23)cc1 | 9.38% (active)
33 | O=C(O)CC(C(=O)O)/C(=C\c1ccccc1)c1ccccc1 (stereo not given) | 107%
34 | Cc1nc([P+](c2ccccc2)(c2ccccc2)c2ccccc2)c(Sc2sc(-c3ccccc3)nc2[P+](c2ccccc2)(c2ccccc2)c2ccccc2)o1 | -17.9% (active)
35 | O=c1c2ccccc2n(CC(O)CN2CCCC2)c2c(Br)cccc12 (stereo not given) | 82.3%
36 | CCCCCCCCN(CCCCCCCC)CCCCCCCCCN1CCCc2cc(OC)ccc21 | 89.6%
37 | COc1ccc(Cc2cnc(NC(=O)c3cc(C)oc3C)s2)cc1 | -9.34% (active)
38 | CC(C)c1ccc(Nc2n[nH]c(=S)s2)cc1 | 97.7%
39 | Cc1ccc(/C=C(\C#N)n2nnc3cc(F)c(F)cc32)cc1 | -1.91% (active)
40 | Cc1cc2nc(-c3c(-c4ccc(F)cc4)nc4sccn34)[nH]c2cc1C | 87.3%
